Drawing on PubChem BioAssay AID540353 (National Center for Advancing Translational Sciences (NCATS), 2011), this text covers Potency for nine molecules.

The list shows a part of the results. Results filed as inconclusive are left out. Active and inactive are the calls of the source. Calls follow the shape of the dose curve; as a rule, active = well fitted inhibition curve with a large enough effect; inconclusive = small, poorly fitted or top-dose-only effect; inactive = no such curve, though single readings can be large or run the other way.

The nature of this assay: qHTS for Inhibitos of Bacillus subtilis Sfp phosphopantetheinyl transferase (PPTase): Chemistry Optimization Followup in B. Subtilis HM489. To be noted: B. subtilis HM489 (acpS-) growth, BacTiter-Glo, 5 h; series mostly up to 114 µM. The source says: Phosphopantetheinyl transfer is a process essential to cellular viability and maintenance. Cellular permeable and stable compounds acting as PPTase inhibitors are anticipated to be antimicrobial agents in organisms with complimenting genotypes. […] This experiment evaluated a series of test compounds for antimicrobial activity with B. subtilis HM489 (genotype: acpS- and sfp+), a strain that contains a targeted lesion in the acpS locus and thus requires a functional Sfp gene product for viability. [Mootz HD, 2001] This strain is expected to be sensitized to cell-permeable Sfp inhibitors. NIH Chemical Genomics Center [NCGC] NIH Molecular Libraries Probe Centers Network [MLPCN] MLPCN Grant: MH083266-01 Assay Submitter (PI): Michael Burkart, University of California, San Diego
Innoculum preparation. Bacillus subtilis HM489 is maintained on lysogeny broth (LB) solidified by the addition of 1.5% w/v agar. Single colonies were used to LB medium (2 mL) and shaken overnight at 30 masculineC. In the morning, this culture (100 uL) was used to seed a fresh LB medium (10 mL) and was shaken at 30 masculineC until the culture OD600 reached 0.5. This culture was diluted 1:100 in fresh LB medium to provide the inoculum below. Bacterial susceptibility. LB medium (2 uL) is dispensed into wells of a sterile white 1536-well plate. Test compounds (23 nL) prepared as serial dilutions in DMSO are added to the plate by pintool transfer. Innoculum (2 uL) is added; the plates are covered with a vented Kalypsys assay lid and incubated at 30 masculineC. After 5 hrs, Bac-Titer Glo (4 uL; Promega Corp, Madison, WI) is added to the plates. They are incubated 10 minutes at room temperature and then the luminescence detected in a ViewLux multimodal plate reader.
Turning to `COc1cccc(NC(=S)N2CCN(c3ccccc3C(F)(F)F)CC2)n1`, the Potency was 23.5 µM (active). Then `Cc1cc(C)nc(NC(=S)N2CCN(c3ccc4nonc4c3)CC2)c1`, with “inactive”; and `Cc1ccc(N2CCN(C(=S)Nc3cc(C)ccn3)CC2)cc1`, with 33.2 µM (active).

For the molecule `COc1ccnc(NC(=S)N2CCN(c3ncc(C(F)(F)F)cc3Cl)CC2)c1`, the Potency was 11.8 µM (active). Then `Cc1cc(C)nc(NC(=S)N2CCN(c3ccc(Cl)cc3C(F)(F)F)CC2)c1`, with 10.5 µM (active); and `Cc1cc(C)nc(NC(=S)N2CCN(c3ccc(Cl)cc3F)CC2)c1`, with 23.5 µM (active). The result for `FC(F)(F)c1cccc(N2CCN(C(=S)Nc3ccncc3)CC2)c1` reads 59.1 µM (active); that for `Cc1cc(C)nc(NC(=S)N2CCN(c3cccc(C(F)(F)F)c3)CC2)c1`, 33.2 µM (active); that for `COc1cccc(NC(=S)N2CCN(c3ccc(Cl)cc3Cl)CC2)n1`, “inactive”.
